# According to PubChem BioAssay (NCATS):
# Records with an inconclusive call do not appear. Where a call stands in place of a potency, no number is given. Activity calls are given as the source filed them. The call rests on the fitted dose curve; in most records, active means well fitted cell-killing curve with a large enough effect; inconclusive means small, poorly fitted or top-dose-only effect; inactive means no such curve, though single readings can be large or run the other way.
# Assay: qHTS of pediatric cancer cell lines to identify multiple opportunities for drug repurposing: Primary screen for Rh41 cells (AID 1347108);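 further: luminescence drop marks cytotoxic hits; nearly all actives have a fitted effect of over 70% in size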
# Settings: Rh41 rhabdomyosarcoma viability, CellTiter-Glo luminescence, 48 h; series mostly up to 46 µM
# Summary of the method: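 Plated cells (500-1,000 per well, growth media) were allowed to settle for 5 hours, treated with compound dilutions for 48 hours, then lysed with CellTiter-Glo for 15 min at room temperature before luminescence reading.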
row,Structure (SMILES),Potency
1,C[C@]12C=CC(=O)C=C1[C@@H](F)C[C@@H]1[C@@H]2[C@@H](O)C[C@@]2(C)[C@H]1CC[C@]2(O)C(=O)CO,inactive
2,CC(C)(C(=O)c1cccnc1)c1cccnc1,inactive
3,Cc1onc(-c2c(Cl)cccc2Cl)c1C(=O)N[C@@H]1C(=O)N2[C@@H]1SC(C)(C)[C@@H]2C(=O)O,inactive
4,CC/C(=C(/CC)c1ccc(O)cc1)c1ccc(O)cc1,inactive
5,Cc1cc(=O)n(-c2ccccc2)n1C,inactive
6,CCN(CC)C(=O)N1CCN(C)CC1,inactive
7,CCN1CCN(c2cc3c(cc2F)c(=O)c(C(=O)O)cn3C2CC2)CC1,inactive
8,CN=C(NC#N)Nc1ccc(C2=NNC(=O)CC2C)cc1 (stereo not given),inactive
9,CN1CCN(CCCN2c3ccccc3Sc3ccc(S(=O)(=O)N(C)C)cc32)CC1,inactive
10,O=C1OC(c2ccc(O)cc2)(c2ccc(O)cc2)c2ccccc21,inactive
